A short description of assay [1]: E. coli DRC41 culture turbidity changes, primary screen, E. coli filamentation inducer project, strain DRC41, OD650, 48 h (AID 1152).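 Further: E. coli MC1000 strain DRC41 lacking acrAB efflux pump and sulA.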 The note with it: E. coli DRC41 (acrAB sulA), higher = more signal, called active from +8 up or from −8 down.
Assay [2] is described as follows: small-molecule binders of probe aLefty1, primary screen, biochemical, small-molecule microarray, 635/667 nm fluorescence (AID 1153).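 Further: score merges spot fluorescence with signal-to-noise ratio from the scanned slide images.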 The conditions noted are these: higher = more signal.
Assay [3] in a line: PSAC antagonists in infected red cells, primary screen, cell-based, P. falciparum Indochina, OD700, 1 h (AID 1154). The conditions noted are these: P. falciparum Indochina infected RBC osmotic lysis, higher = more signal, called active from +8 up or from −8 down.
Assay [4] in a line: PSAC antagonists in infected red cells, primary screen, cell-based, P. falciparum Indochina, OD700, 2 h (AID 1155).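 Further: lysis reports solute entry through the parasite surface anion channel PSAC; channel blockers reduce lysis of infected cells.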 The note with it: P. falciparum Indochina infected erythrocytes, osmotic lysis OD700; higher = more signal, called active from +8 up or from −8 down.
Assay [5] is described as follows: osmotic lysis modulators in infected erythrocytes, primary screen, PSAC antagonist project, cell-based, P. falciparum Indochina, OD700, 3 h (AID 1156). The conditions noted are these: higher = more signal, called active from +8 up or from −8 down.
Assay [6] can be described thus: PSAC antagonists in infected red cells, primary screen, cell-based, P. falciparum Indochina, OD700, 18 h (AID 1157). The note with it: P. falciparum Indochina infected erythrocytes, osmotic lysis OD700, 18 h; higher = more signal, called active from +8 up or from −8 down.
The nature of assay [7]: modulators of S6 phosphorylation in cells, primary screen, cell-based, A549, cytoblot, luminescence, serum-stimulated (AID 1158).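 Further: serum-stimulated A549 lung adenocarcinoma cells; signal is phosphorylated S6 detected by cytoblot immunostaining with HRP secondary.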 The note with it: A549 phospho-S6 cytoblot, 5 h, higher = more signal.
For assay [8], the target named is NADPH oxidase 2 (Homo sapiens) (UniProt P04839). Put plainly: NOX2-dependent H2O2 signal modulators, primary screen, NOX inhibitor project, cell-based, HEK293-NOX2, PMA-stimulated, Amplex Red fluorescence (AID 1159). Further: test concentration not given here. The note with it: 45 min, higher = more signal, called active from +8 up or from −8 down.
NADPH oxidase 2 (Homo sapiens), sequence (P04839 whole entry, looked up): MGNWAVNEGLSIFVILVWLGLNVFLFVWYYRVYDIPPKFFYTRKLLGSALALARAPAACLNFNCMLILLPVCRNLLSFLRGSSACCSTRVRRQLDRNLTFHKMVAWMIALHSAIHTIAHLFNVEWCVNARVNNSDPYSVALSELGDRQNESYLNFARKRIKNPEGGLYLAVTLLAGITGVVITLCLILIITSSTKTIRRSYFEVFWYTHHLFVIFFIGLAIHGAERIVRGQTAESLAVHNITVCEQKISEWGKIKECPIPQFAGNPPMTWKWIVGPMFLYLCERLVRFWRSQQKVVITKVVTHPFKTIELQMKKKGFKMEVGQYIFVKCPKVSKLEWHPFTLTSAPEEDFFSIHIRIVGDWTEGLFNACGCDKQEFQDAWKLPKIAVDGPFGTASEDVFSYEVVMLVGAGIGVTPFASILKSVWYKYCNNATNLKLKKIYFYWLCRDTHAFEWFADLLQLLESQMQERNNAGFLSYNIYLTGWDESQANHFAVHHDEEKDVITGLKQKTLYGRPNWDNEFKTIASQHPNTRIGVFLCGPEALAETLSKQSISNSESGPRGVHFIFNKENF
Assay [9] addresses NADPH oxidase 4 (Homo sapiens) (UniProt Q9NPH5). Put plainly: NOX4-dependent H2O2 signal modulators, primary screen, NOX inhibitor project, cell-based, HEK293-NOX4, tetracycline-induced, Amplex Red fluorescence (AID 1160). The note with it: 45 min, higher = more signal, called active from +8 up or from −8 down.
The target in assay [10] is NADPH oxidase 5 (Homo sapiens) (UniProt Q96PH1). In words: NOX5-dependent H2O2 signal modulators, primary screen, NOX inhibitor project, cell-based, HEK293-NOX5, Amplex Red fluorescence (AID 1161). The note with it: HEK293-NOX5, ionomycin, 45 min, higher = more signal.
NADPH oxidase 5 (Homo sapiens), sequence (Q96PH1 whole entry, looked up): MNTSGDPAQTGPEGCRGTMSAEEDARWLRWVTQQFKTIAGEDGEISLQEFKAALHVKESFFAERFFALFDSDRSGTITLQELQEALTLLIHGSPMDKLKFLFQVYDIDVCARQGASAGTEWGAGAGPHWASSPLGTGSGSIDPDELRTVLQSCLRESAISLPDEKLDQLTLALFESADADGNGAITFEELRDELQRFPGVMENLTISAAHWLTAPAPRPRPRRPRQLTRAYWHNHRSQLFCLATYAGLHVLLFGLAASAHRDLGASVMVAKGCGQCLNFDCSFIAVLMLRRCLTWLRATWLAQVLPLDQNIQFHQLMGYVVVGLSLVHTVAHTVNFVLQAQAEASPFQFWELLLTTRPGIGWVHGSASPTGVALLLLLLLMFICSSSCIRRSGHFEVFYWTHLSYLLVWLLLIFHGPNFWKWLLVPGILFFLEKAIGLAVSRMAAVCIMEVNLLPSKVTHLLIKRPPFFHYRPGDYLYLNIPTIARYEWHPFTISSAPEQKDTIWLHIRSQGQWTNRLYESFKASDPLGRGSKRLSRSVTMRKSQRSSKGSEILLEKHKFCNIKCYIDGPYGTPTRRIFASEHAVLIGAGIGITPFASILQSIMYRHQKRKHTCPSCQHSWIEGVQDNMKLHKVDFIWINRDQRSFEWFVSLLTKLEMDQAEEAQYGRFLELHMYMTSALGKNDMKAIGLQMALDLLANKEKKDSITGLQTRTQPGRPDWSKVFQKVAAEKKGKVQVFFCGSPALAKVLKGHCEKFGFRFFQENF

The structures appear in SMILES notation. Activity calls are given as the source filed them.

NADPH oxidase 4 (Homo sapiens), sequence (Q9NPH5 whole entry, looked up): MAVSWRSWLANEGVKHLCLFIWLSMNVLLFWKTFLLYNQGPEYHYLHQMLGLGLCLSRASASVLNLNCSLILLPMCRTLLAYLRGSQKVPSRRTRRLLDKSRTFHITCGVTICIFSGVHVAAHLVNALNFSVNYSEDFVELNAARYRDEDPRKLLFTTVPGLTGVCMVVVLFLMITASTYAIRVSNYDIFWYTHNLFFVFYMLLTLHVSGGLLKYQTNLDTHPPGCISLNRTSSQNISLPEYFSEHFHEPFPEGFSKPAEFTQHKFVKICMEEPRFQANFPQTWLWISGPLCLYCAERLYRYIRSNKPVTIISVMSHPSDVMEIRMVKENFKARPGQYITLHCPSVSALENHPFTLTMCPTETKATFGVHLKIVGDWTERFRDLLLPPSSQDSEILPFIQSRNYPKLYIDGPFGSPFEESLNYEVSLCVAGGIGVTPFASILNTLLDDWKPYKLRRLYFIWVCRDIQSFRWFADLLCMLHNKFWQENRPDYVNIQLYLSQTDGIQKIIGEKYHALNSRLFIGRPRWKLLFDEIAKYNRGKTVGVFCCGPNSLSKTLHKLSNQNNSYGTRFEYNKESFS

`CCN1C(C)=C(C(=O)OC)[C@@H](c2ccccc2)N2C(=O)[C@@]3(C(=O)OC)O[C@@]12[C@@H]1C(=O)CCC[C@@H]13`: the z-score in [1] was -0.128 (inactive); in [3] it was 0.732 (inactive); in assay [4], -0.69 (inactive); in [5] it was 1.56 (inactive); in assay [6], -1.11 (inactive); in [7], 0.641. The figures for the z-score in assay [8], in assay [9] and in assay [10] were 0.715 (inactive), 1.11 (inactive) and 0.25, respectively. The composite z-score in [2] was -0.0518.

As for `CCC1=C2CN(Cc3ccccc3Br)[C@@H]([C@@H](O)Cc3ccccc3)C2C=CCC1` (stereo not given in full), the z-score was 0.625 (inactive) in assay [1]; 4.02 (inactive) in [3]; -0.96 (inactive) in assay [4]; -0.115 (inactive) in assay [5]; -1.8 (inactive) in assay [6]; 1.56 in assay [7]. Further, the z-score was -0.306 (inactive) in assay [8], -4.86 (inactive) in [9] and -4.65 in assay [10]. In assay [2], this compound displayed a composite z-score of -0.101.

Turning to `C[C@@H]1CC[C@H]2C(=O)N3[C@@H](CC[C@@H](C)[C@@H]3c3cccc(N4CCOCC4)c3)C(=O)N2[C@H]1c1cccc(N2CCOCC2)c1`, the z-score in assay [1] is 0.107 (inactive); in [3], 0.43 (inactive); in assay [4], 0.367 (inactive); in assay [5], 0.567 (inactive); in [6], 0.197 (inactive); in assay [7], 0.348. For the same compound, the values for the z-score in assay [8], in assay [9] and in assay [10] were 1.07 (inactive), -1.09 (inactive) and 0.125, respectively. For the same compound, the composite z-score in assay [2] turned out to be 0.191.

In the case of `COCCOC(=O)N1C(=O)[C@@]2(c3cc(C#CC4=CCCCC4)ccc31)[C@H](C(=O)NC[C@H](O)c1ccccc1)[C@H]1C(=O)O[C@H](c3ccccc3)[C@H](c3ccccc3)N1[C@@H]2c1ccc(OCCO)cc1`, the z-score in assay [1] is -0.999 (inactive); in assay [3] it was 3.71 (inactive); in assay [4], 2.15 (inactive); in [5], -0.681 (inactive); in [6] it was 1.05 (inactive); in assay [7], 0.0766. Besides, the results for the z-score in assay [8], in [9] and in assay [10] were 1.54 (inactive), 1.17 (inactive) and 1.59, respectively. Further, the composite z-score in assay [2] worked out at 0.197.

With `CCC(=O)[C@]12O[C@@]3([C@@H]4C(=O)OCC[C@@H]41)N(CC)C(C)=C(C(=O)OC)[C@@H](c1ccccc1)N3C2=O`, the z-score in assay [1] is 0.362 (inactive); in assay [3] it was 0.91 (inactive); in assay [4], -0.071 (inactive); in assay [5], -1.35 (inactive); in assay [6], -1.08 (inactive); in assay [7], 0.815. Besides, the z-score in assay [8] was 1.5 (inactive); in [9], -1.36 (inactive); in [10], 0.922. Moreover, in assay [2], the composite z-score is -0.29.

Consider `C=C(COC)C(=O)CC[C@H](OC(=O)c1ccccc1-c1ccccc1C(=O)O)c1cccc(OCCO)c1`, for which the z-score in assay [1] was 0.0418 (inactive); in [3], 3.26 (inactive); in [4], 1.91 (inactive); in assay [5], 0.281 (inactive); in assay [6] it was 1.36 (inactive); in assay [7], 0.29. Besides, the z-score in assay [8] was 0.635 (inactive); in [9] it was 0.112 (inactive); in assay [10], -2.96. In assay [2], this compound gave a composite z-score of 0.333.

Consider `CCCC[C@@H]1C[C@H]1[C@@H](NC(=O)c1ccccc1)c1ccccc1C(F)(F)F`, for which the z-score in assay [1] was -0.94 (inactive); in assay [3] it was -0.247 (inactive); in assay [4], 0.803 (inactive); in assay [5] it was -0.429 (inactive); in [6] it was 0.422 (inactive); in assay [7] it was 0.807. The z-score in [8] was 0.566 (inactive); in assay [9], -1.02 (inactive); in [10] it was 0.262. Also, the composite z-score in assay [2] was determined as 0.747.

For the compound `NC(=O)NCC#Cc1ccc2c(c1)[C@]1(C(=O)N2)[C@H](c2ccccc2OCCO)N2[C@H](c3ccccc3)[C@H](c3ccccc3)OC(=O)[C@H]2[C@@H]1C(=O)N1CCN(c2ncccn2)CC1`, the z-score in assay [1] is 2.11 (inactive); in [3] it was 3.42 (inactive); in assay [4], 0.449 (inactive); in [5], 0.229 (inactive); in assay [6], -1.44 (inactive); in assay [7], 2.08. Besides, the z-score in assay [8] was 1.09 (inactive); in assay [9], 0.958 (inactive); in assay [10], -0.596. Besides, in [2], the composite z-score amounted to 0.445.

For the compound `CCCC=C(CCC)[C@@H](NS(=O)(=O)c1ccc(C(F)(F)F)cc1)c1ccc(-c2ccccc2)cc1`, the z-score in assay [1] is -1.78 (inactive); in assay [3], 2.51 (inactive); in [4], 0.329 (inactive); in [5], -0.516 (inactive); in [6] it was 0.543 (inactive); in assay [7] it was 1.47. Further, the z-score in assay [8] is -1.57 (inactive); in assay [9] it was -0.618 (inactive); in assay [10], 2.7. In assay [2], this compound gave a composite z-score of 0.448.

For `COC(=O)[C@@]1(Cc2ccccc2CN=[N+]=[N-])N=C(c2ccc(OCCCO)cc2)O[C@H]1c1ccccc1N=[N+]=[N-]`, the z-score was -0.55 (inactive) in [1]; 26.8 (active) in [3]; 16.8 (active) in [4]; 1.76 (inactive) in assay [5]; 2.33 (inactive) in [6]; 0.166 in [7]. For the same compound, the z-score was -1.2 (inactive) in [8], 1.25 (inactive) in [9] and 0.841 in [10]. Besides, in assay [2], the composite z-score came out at 0.495.

For the compound `CC(c1ccccc1)C(O)C1C=CC2C(=O)N(C)C(=O)C2N1N(c1ccccc1)c1ccccc1` (stereo not given), the z-score is -1.04 (inactive) in assay [1]; 1.02 (inactive) in assay [3]; 0.386 (inactive) in assay [4]; 0.625 (inactive) in assay [5]; 0.777 (inactive) in assay [6]; -0.987 in [7]. Further, the z-score was -0.735 (inactive) in [8], -0.411 (inactive) in [9] and -0.649 in assay [10]. Moreover, in assay [2], the composite z-score was found to be 0.391.

As for `CO[C@H]1COC(=O)[C@@H](Cc2ccccc2)NC(=O)[C@@H](C)COC(=O)CC=C[C@@H]1C`, the z-score in [1] is 0.428 (inactive); in assay [3] it was -0.224 (inactive); in [4] it was -0.204 (inactive); in assay [5], -0.234 (inactive); in assay [6], -0.481 (inactive); in [7], -0.003. Further, the figures for the z-score in assay [8], in [9] and in assay [10] were -0.246 (inactive), 0.937 (inactive) and 0.264, respectively. The compound further had a composite z-score in assay [2] of -0.0573.

Take `C[C@]1(C(=O)NCCN2CCOCC2)c2ccccc2C(=O)N(Cc2ccccc2)[C@H]1c1ccc(CO)cc1`: the z-score in assay [1] was 0.402 (inactive); in assay [3], 5.59 (inactive); in assay [4] it was 0.516 (inactive); in assay [5] it was 1.88 (inactive); in assay [6] it was 0.719 (inactive); in assay [7], 0.282. The z-score in [8] was 0.346 (inactive); in assay [9] it was -1.61 (inactive); in [10], -2.77. The same compound returned a composite z-score in assay [2] of -0.0969.

Values taken from PubChem BioAssay.
